Results reported in PubChem BioAssay AID924 (National Center for Advancing Translational Sciences (NCATS), 2007).
Screen size: about 130,000 compounds; about 1,200 (0.92%) were called active. About 3% were inconclusive and are not listed. Only a selection was taken, and actives are over-represented in it overall. Values without a mark were called inactive. Calls come from the whole dose curve; as a rule, active = well fitted cell-killing curve with a large enough effect; inconclusive = small, poorly fitted or top-dose-only effect; inactive = no such curve, though single readings can be large or run the other way.

assay: qHTS Screen for Compounds that Selectively Target Cancer Cells with p53 Mutations: Cytotoxicity of p53ts Cells at the Permissive Temperature; settings: H1299-p53A138V at 32C, ATP luminescence viability, 24 h; series mostly up to 46.1 µM; activity change, negative = cytotoxicity: at the top concentration; note: nearly all actives have a fitted effect of over 55% in size;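 for activity change, negative = cytotoxicity: 0% = DMSO and -100% = full killing by reference compound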
Description: NIH Chemical Genomics Center [NCGC] NIH Molecular Libraries Screening Centers Network [MLSCN] MLSCN Grant: 1 X01 MH079844-01 Assay Submitter (PI): Dr. SUN, YI, University of Michigan NCGC Assay Overview: Synthetic Lethal Screen for Compounds to Kill Cancer Cells with p53 Mutation. Tumor suppressor gene p53 serves as a major cellular barrier against tumorigenesis. […] The goal of this screening is to identify small molecule probes that selectively kill cancer cells with mutations in p53. This screening was carried out using two lines of H1299 lung cancer cells. The H1299-p53 A138V line express a temperature sensitive p53 mutant (p53ts) in which the mutant p53 protein (A138V) is in the mutant confirmation when grown at 39C (the nonpermissive temperature) and in the wild type conformation when grown at 32C (the permissive temperature). A H1299-neo line (p53 null) grown at both 39C and 32C were used as counter-screens to filter out false positive associated with temperature shifting. The small molecular compounds that selectively target mutant p53-containing cancer cells were selected as candidate probes for further study. A cytotoxicity assay based on the measurement of ATP contents in cells was used in this screen. Concentration-responses of all the compounds in the library collection were determined in qHTS using the cell lines and temperature conditions as above.
NCGC Assay Protocol Summary: Both the H1299-p53A138V and H1299-neo cell lines were provided by Dr.Yi Sun, a PI at the University Michigan. The cells were maintained and cultured at 37C. The resuspended frozen cells were used to plate the cells in the 1536-well assay plates at a density of 600 cells per well in 5 ul medium. The assay plates with the cells were incubated at 37C for 16 to 30 hours before the experiments. The library compounds in DMSO solution were added to the cells in assay plates and incubated 24 hours at 39C (for mutant p53 conformation) or 32C (for normal p53 conformation as control). An ATP_lite assay kit (PerkinElmer) was used to determine the cell viability. Tomaxifen (100uM) was used as the positive control for cell killing. Data were normalized to the controls for basal activity (DMSO only) and 100% killing (100uM tamoxifen). AC50 values were determined from concentration-response data modeled with the standard Hill equation. P53 assay protocol: 1. Reagent; 5 uL H1299-p53A138V or H1299-neo cell cells/well 2. Time; overnight; 37C incubation 3. Compounds; 23 nL; 5.9 nM to 46 uM 4. Controls; 23 nL; Tamoxifen 100 uM 5. Time; 24 hr; 37C incubation 6. Reagent; 3 uL; ATP_Lite reagent 7. Time; 20 min; Room Temperature 8. Detection; Luminescence; Viewlux plate reader Keywords: p53, synthetic lethal, cancer, cell viability, cytotoxicity, H1299 cell line, luminescence, MLSMR, MLSCN, NIH Roadmap, qHTS, NCGC
Potency is the fitted concentration of half-maximal effect.

Row | SMILES | Potency | activity change, negative = cytotoxicity
1 | CC(=O)c1c(O)c(C)c(O)c(Cc2c(O)c3c(c(C(=O)/C=C\c4ccccc4)c2O)OC(C)(C)C=C3)c1O |  | -20.2%
2 | CC(C)Nc1nc(Cl)nc(NC(C)C)n1 |  | 2.45%
3 | O=C(Nc1ccc(Cl)cc1C(=O)c1ccccc1)c1cc(Cl)cc(Cl)c1 |  | -9.25%
4 | Cc1ccc(-n2c(/C=C/c3cccc(C(F)(F)F)c3)nc3ccccc3c2=O)cc1 |  | -5.31%
5 | CCOC(=O)c1ccc(N2C(=O)c3[nH]nc(-c4ccccc4)c3C2c2ccc(C(C)C)cc2)cc1 (stereo not given) |  | 18.8%
6 | CN(C)C1C(=O)C(C(N)=O)=C(O)[C@@]2(O)C(=O)C3=C(O)c4c(O)cccc4[C@@](C)(O)C3C[C@@H]12 (stereo not given in full) |  | -3.32%
7 | CN(C)c1cccc(C(=O)Nc2nc3ccc(S(=O)(=O)NC(C)(C)C)cc3s2)c1 |  | 32.2%
8 | Cc1ccc(Cl)cc1N1CCN(C(=O)C2CCC(CNS(=O)(=O)c3cccs3)CC2)CC1 (stereo not given) |  | 37.8%
9 | CC(C)Oc1ccc(NC(=O)c2cc3ccccc3o2)cc1 | 6.31 µM (active) | 
10 | Cn1cc(/C=C/c2nc3ccccc3c(=O)n2-c2ccccc2)c2ccccc21 |  | -13.4%
11 | COc1ccc(NC(=O)Nc2cccc3cccnc23)cc1 | 12.6 µM (active) | 
12 | CC(C)(c1ccc(OC[C@@H]2CO2)cc1)c1ccc(OC[C@H]2CO2)cc1 | 12.6 µM (active) | 
13 | N#Cc1c(Cl)c(Cl)c(Cl)c(C#N)c1Cl | 3.98 µM (active) | 
14 | CCN1C[C@]2(COC)C(O)C[C@H](OC)[C@@]34C5C[C@]6(O)C(OC)C(O)[C@](OC(C)=O)(C5C6OC(=O)c5ccccc5)C(C(OC)C23)C14 (stereo not given in full) |  | -5%
15 | Cc1cccc(Cn2cccc(C(=O)Nc3ccc4c(c3)OCCO4)c2=O)c1 |  | -2.43%
16 | C=CC#N |  | -9.3% [at 1.84 µM]
17 | CC[C@@H]1CN2CC[C@@H]1C[C@H]2[C@H](O)c1ccnc2ccc(OC)cc12 |  | 0.789%
18 | C[C@H](CCC(=O)O)[C@H]1CC[C@@H]2[C@H]3CC[C@H]4C[C@H](O)CC[C@@]4(C)[C@@H]3CC[C@@]21C |  | 5.89% [at 9.22 µM]
19 | Cc1ccc(NC(=O)N(Cc2ccc3c(c2)OCO3)C2CCN(Cc3ccccc3)CC2)cc1F |  | -27.3%
20 | Cc1nnc(NC(=O)c2cccn(Cc3cccc(F)c3)c2=O)s1 |  | -14.1%
